This assay deals with T1, Arginase-2, mitochondrial (Homo sapiens) (UniProt P78540).
T1 sequence (whole entry): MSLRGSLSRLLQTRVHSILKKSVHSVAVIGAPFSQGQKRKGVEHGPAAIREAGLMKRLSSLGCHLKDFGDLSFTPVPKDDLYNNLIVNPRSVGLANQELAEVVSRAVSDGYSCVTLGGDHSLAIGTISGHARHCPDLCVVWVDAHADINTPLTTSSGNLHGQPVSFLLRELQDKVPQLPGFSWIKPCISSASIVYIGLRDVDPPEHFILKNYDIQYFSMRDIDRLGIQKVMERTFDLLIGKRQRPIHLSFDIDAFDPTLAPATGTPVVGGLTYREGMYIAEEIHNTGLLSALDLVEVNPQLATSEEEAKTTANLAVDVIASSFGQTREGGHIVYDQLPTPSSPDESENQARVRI
The experiment in a line: in vitro enzyme assay to detect the production of urea directly proportional to the activity of Arginase II. The assay is classed as functional. Also noted: scale not given: in the data most compounds retested in dose-response had high values. The settings on record: 33.3 µM.
Consider `Cc1ccc2c(c1)CN(C(=O)C1CCCCC1)C(CN(C)C)CO2` (stereo not given), for which the Percent Effect is -4.41%.
Regarding `O=C(O)c1cc2c(nc1O)CC(c1cccs1)CC2=O` (stereo not given), the Percent Effect was -2.64%.
With `Cc1nc(N2CCCC2)nc2c1CCN(C(=O)C1CCCC1)CC2`, the Percent Effect is -4.4%.
For the molecule `Cc1ccc(CC(=O)NCCCNS(C)(=O)=O)cc1`, the Percent Effect is -1.94%.
`CSCC(CCO)NC(=O)Nc1cc(C)ccc1C` (stereo not given): the Percent Effect was found to be 4.09%.
`COC(=O)c1sccc1S(=O)(=O)N1CCC(Oc2ncccc2Cl)CC1`: the Percent Effect was -0.455%.
In the case of `Cc1cc(-c2cnn(CCNC(=O)C3CCCO3)c2C2CC2)on1` (stereo not given), the Percent Effect was 0.232%.
As to `Cc1ccc(NS(=O)(=O)CC2=NC(=O)n3cccc3C2=O)cc1`, the Percent Effect is -3.7%.
As for `CCS(=O)(=O)N1CCc2ccc(NC(=O)Nc3ccc(F)cc3F)cc21`, the figure is -3.23%; as for `Cc1csc(C2CCCN(C(=O)c3cnc[nH]3)C2)n1` (stereo not given), -4.41%.
To `O=C(c1ccc[nH]1)N1CCc2c(COCC3CC3)cncc2C1` belongs 0.955%; to `CC(C)c1nn(C)c(N(C)C)c1CNCc1ccccc1CN(C)C`, -5.36%.
As to `c1ccc(-c2noc(CN3CCC(c4ccn[nH]4)CC3)n2)cc1`, the Percent Effect is 26.2%.
In the case of `Cc1ccc(C)c(NC(=O)N(C)Cc2cnn(C)c2)c1`, the Percent Effect was -0.401%.
As for `COc1ccc(CN(Cc2cncn2C)CC2CCCO2)cc1OC` (stereo not given), the Percent Effect was determined as 3.94%.
As for `CN(C)C(=O)CC1CC2(CCN(C(=O)N(C)C)CC2)Oc2ccccc21` (stereo not given), the figure is 2.73%; as for `Cc1noc(C)c1C(=O)NCC(C)N(C)C` (stereo not given), -1.29%.
To `COc1ccc2c(c1)CC(NC(=O)NCc1cccs1)CO2` (stereo not given) belongs -112%.
As to `Cc1cc(C)n(CC2CCCN2C(=O)c2ccc3c(c2)nnn3C)n1` (stereo not given), the Percent Effect was 7.27%.
To `O=C1[C@@H]2CCN(Cc3ccoc3)C[C@@H]2OCCN1Cc1cccnc1` belongs -0.699%; to `CCc1nnc(CN(C)c2nc(C(C)C)nc3c2cnn3C)o1`, 2.21%; to `CCOC(=O)NC(CNC(=O)CCc1ccccn1)CC(C)C` (stereo not given), 2.73%.
In the case of `CC(C)c1nn(C)c(N(C)C)c1CNCCC(=O)NC1CCCC1`, the Percent Effect came out at 1.08%.
On to `Cc1cnn(CC2CCCN2C(=O)c2cnc3n[nH]c(C)c3c2)c1` (stereo not given), for which the Percent Effect is 0.645%.
Turning to `O=C(c1ccnnc1)N1C[C@H]2CCC[C@@]2(COCC2CCOCC2)C1`, the Percent Effect was -2.87%.
Take `Cc1nccn1CC1CCCN1S(=O)(=O)Cc1ccccc1` (stereo not given): the Percent Effect came to 1.9%.
With `CC(C)c1n[nH]c(C2CN(C(=O)CCn3ccccc3=O)CCO2)n1` (stereo not given), the Percent Effect was -2.37%.
Consider `Cc1ccc(C(NC(=O)CC2CCN(C(C)C)CC2)C(=O)O)cc1` (stereo not given), for which the Percent Effect stood at 0.476%.
`c1ccc(-c2nnn3c2COC(CNCC2CCOCC2)C3)cc1` (stereo not given): the Percent Effect was -1.63%.
Consider `O=C(c1cncc(N2CCC3(CCNCC3)CC2)n1)N1CCCC1`, for which the Percent Effect stood at 33.9%.
As for `Cc1cc(NC(=O)NCCc2cccs2)n(C)n1`, the figure is 4.42%; as for `Cc1nc(-c2ccco2)ccc1C(=O)N1CCCC1Cn1cccn1` (stereo not given), 3.66%; as for `CCOCC1CN(C(=O)CS(C)(=O)=O)Cc2cnn(C)c21` (stereo not given), -11.3%.
Regarding `O=C1CC(c2ccccc2F)c2c(n3ccsc3nc2=O)N1` (stereo not given), the Percent Effect is -5.46%.
Turning to `O=C(c1cccnc1-n1cccn1)N1CCN(CC2CC2)CC1`, the Percent Effect was -0.952%.
Turning to `COc1cc(C(=O)N(Cc2cnn(C)c2)C(C)C)ccc1OCC(N)=O`, the Percent Effect is 0%.
As to `Cc1nn(C)c(C)c1C1CCCN1CC(=O)NC(C1CC1)C1CC1` (stereo not given), the Percent Effect is -4.01%.
Consider `Cc1nc(C2CCCN(C(=O)c3cccc4c3OCO4)C2)no1` (stereo not given), for which the Percent Effect was -3.23%.
To `COCCNC(=O)C(C)n1cc(Br)cn1` (stereo not given) belongs -2.76%.
For `Cc1nc(CN2CCOC(c3nc(C(C)C)n[nH]3)C2)oc1C` (stereo not given), the Percent Effect is 2.66%.

(Values after ChEMBL document CHEMBL3988442, “University of Dundee, Small-Polar-MMV Screening Library” (2021).)
